How the values were obtained:
Settings in all cases: concentration: 1 μM, replicates: in singlicate; n = 1
[1] = test system: JAK1(JH2domain-pseudokinase)
[2] = test system: JAK2(JH1domain-catalytic)
[3] = test system: JAK3(JH1domain-catalytic)
[4] = test system: T1, JNK1
T1 construct: gene MAPK8

[5] = test system: T2, JNK2
T2 construct: gene MAPK9

[6] = test system: T3, JNK3
T3 construct: gene MAPK10

[7] = test system: KIT-autoinhibited
[8] = test system: KIT
[9] = test system: LATS1
[10] = test system: LATS2
[11] = test system: LCK
[12] = test system: LIMK1
[13] = test system: LIMK2
[14] = test system: T4, LKB1
T4 construct: gene STK11

[15] = test system: T5, LOK
T5 construct: gene STK10

[16] = test system: LRRK2
[17] = test system: LTK
[18] = test system: LYN
[19] = test system: T6, LZK
T6 construct: gene MAP3K13

[20] = test system: MAK
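Further: KINOMEscan kinase panel screen.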

Row | Compound | %Inh [1] | %Inh [2] | %Inh [3] | %Inh [4] | %Inh [5] | %Inh [6] | %Inh [7] | %Inh [8] | %Inh [9] | %Inh [10] | %Inh [11] | %Inh [12] | %Inh [13] | %Inh [14] | %Inh [15] | %Inh [16] | %Inh [17] | %Inh [18] | %Inh [19] | %Inh [20]
1 | O=C(Nc1n[nH]c2nc(-c3ccc(O)cc3)ccc12)C1CC1 [SB-710363] | 33% | 53% | 62% | 25% | 13% | 2% | 0% | 12% | 17% | 10% | 24% | 2% | 0% | 9% | 27% | 0% | 58% | 23% | 0% | 90.7%
2 | Cn1cc(-c2ccc3c(c2)CCN3C(=O)Cc2cccc(Cl)c2)c2c(N)ncnc21 [GSK2606590] | 0% | 16% | 0% | 15% | 42% | 6% | 26% | 100% | 0% | 0% | 44% | 3% | 52% | 0% | 98.1% | 29% | 47% | 15% | 0% | 6%
3 | CC(C)c1nc(-c2cccc(NS(=O)(=O)c3c(F)cccc3F)c2F)c(-c2ccnc(Nc3ccc(N4CCOCC4)nc3)n2)s1 [GSK2008607] | 0% | 91.2% | 99.6% | 3% | 40% | 15% | 0% | 99.9% | 0% | 11% | 99.8% | 99.9% | 100% | 9% | 99.8% | 0% | 0% | 98.5% | 95.8% | 100%
4 | Fc1ccc(-c2ncn(C3CCNCC3)c2-c2ccnc(Oc3ccc(-c4ccccc4)cc3)n2)cc1 [SB-245391] | 0% | 50% | 41% | 36% | 66% | 46% | 0% | 17% | 0% | 21% | 0% | 0% | 0% | 0% | 21% | 0% | 12% | 9% | 0% | 10%
5 | COc1ccc(-c2coc3ccc(-c4nnc(SCc5ccc(OC)c(C(F)(F)F)c5)o4)cc23)cc1 | 32% | 22% | 0% | 0% | 0% | 0% | 7% | 20% | 25% | 0% | 0% | 25% | 12% | 0% | 24% | 0% | 27% | 0% | 0% | 22%
6 | Cc1cccc(NC(=O)Nc2ccc(Oc3ncnc4ccn(C)c34)cc2)c1 | 30% | 0% | 9% | 9% | 0% | 0% | 97% | 100% | 5% | 0% | 0% | 7% | 0% | 42% | 86% | 0% | 17% | 7% | 0% | 0%
7 | CCn1c(-c2nonc2N)nc2c(C#CC(C)(C)O)nc(OC[C@H](N)c3ccccc3)cc21 [GSK943949] | 0% | 8% | 4% | 0% | 0% | 0% | 4% | 0% | 59% | 100% | 1% | 11% | 6% | 31% | 1% | 14% | 0% | 1% | 0% | 0%
8 | COc1cccc(NC(=O)NC2CCN(c3ccnc(Nc4cc(OC)c(OC)c(OC)c4)n3)C2)c1 (stereo not drawn) [GSK1379763] | 29% | 88% | 0% | 28% | 27% | 39% | 17% | 98.5% | 0% | 13% | 14% | 21% | 34% | 2% | 43% | 0% | 62% | 0% | 25% | 23%
9 | COc1cc(Nc2nccc(N3CCC(NC(=O)c4cc5ccccc5s4)C3)n2)cc(OC)c1OC (stereo not drawn) [GSK1379760] | 0% | 76% | 0% | 17% | 16% | 23% | 0% | 36% | 57% | 5% | 29% | 17% | 24% | 14% | 84% | 0% | 13% | 31% | 30% | 23%

— paper PMC5540273 (PLoS ONE, 2017)
